In PubChem BioAssay (EPA / NIEHS):
Results filed as inconclusive are left out. A structure can be active in one record and inactive in another. Activity calls are given as the source filed them. The calls were made as follows, unless noted: active = hit-call score of the fitted dose curve at least 0.9, where 1 is the maximum; inactive = score below 0.9.

Tests used:
IYD (gene 389434) = assay: CCTE_GLTED_hIYD: CCTE's human Iodotyrosine Deiodinase (xIYD) Inhibition Assay, Great Lakes Toxicology and Ecology Division (GLTED) Lab (AID 2284317; active = hit-call score of the fitted dose curve at least 0.9, where 1 is the maximum;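 also: cell-free human IYD enzyme made in baculovirus insect cells; iodide freed from monoiodotyrosine measured by cerium arsenite color change at 420 nm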)
Method in brief: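 Absorbance change at 420 nm from the iodide-catalysed cerium-arsenic reaction reports free iodide released by human IYD from monoiodotyrosine. Enzyme, substrate and chemical are incubated 3 h; loss of signal is fitted relative to DMSO baseline.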

KRT18 (gene 3875) = assay: BSK_BE3C_Keratin818: BioMAP Diversity Plus: BE3C Assay for Keratin 818 Biomarker Activity (AID 2284282); conditions: primary human bronchial epithelial cells
Method in brief: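 Chemicals are added to human lung bronchial epithelial primary cells (BE3C system) and incubated 24 h. Keratin 8/18 is then measured by ELISA, with parallel SRB total-protein staining gauging overt cytotoxicity.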

[1] = read-out: Matrix Metallopeptidase 9 (MMP9), MMP9 (gene 4318); assay: BSK_BE3C_MMP9: BioMAP Diversity Plus: BE3C Assay for Matrix Metallopeptidase 9 (MMP9) Biomarker Activity (AID 2284283); conditions: primary human bronchial epithelial cells
Method in brief: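 BE3C, human bronchial epithelial primary cells; 24 h post-dose; MMP-9 by ELISA; positive fit vs DMSO; SRB (0.1%, TCA-fixed, 560 nm) parallel cytotox.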

[2] = read-out: Plasminogen activator inhibitor-1 (PAI1), SERPINE1 (gene 5054); assay: BSK_CASM3C_PAI1: BioMAP Diversity Plus: CASM3C Assay for Plasminogen activator inhibitor-1 (PAI1) Biomarker Activity (AID 2284284); conditions: primary human coronary artery smooth muscle cells;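 also: PAI-1 protein level measured by ELISA 24 h after dosing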
[3] = read-out: Monocyte Chemoattractant Protein-1 (MCP1), CCL2 (gene 6347); assay: BSK_hDFCGF_MCP1: BioMAP Diversity Plus: hDFCGF Assay for Monocyte Chemoattractant Protein-1 (MCP1) Biomarker Activity (AID 2284285); conditions: primary human foreskin fibroblasts
Method in brief: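 Human foreskin fibroblasts (hDFCGF system) were exposed to compound and secreted MCP-1 was measured by ELISA after 24 hours. Activity was fitted relative to DMSO. Cytotoxicity was checked by SRB total-protein staining in parallel cultures.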

[4] = read-out: Intercellular Adhesion Molecule 1 (ICAM1), ICAM1 (gene 3383); assay: BSK_hDFCGF_ICAM1: BioMAP Diversity Plus: hDFCGF Assay for Intercellular Adhesion Molecule 1 (ICAM1) Biomarker Activity (AID 2284287); conditions: primary human foreskin fibroblasts
Method in brief: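 Primary human foreskin fibroblasts (hDFCGF system) dosed with chemical; ICAM-1 quantified by ELISA at 24 h relative to DMSO. Parallel SRB total-protein staining to assess overt cytotoxicity.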

[5] = read-out: Thrombomodulin, THBD (gene 7056); assay: BSK_LPS_Thrombomodulin: BioMAP Diversity Plus: LPS Assay for Thrombomodulin Biomarker Activity (AID 2284296); conditions: primary human HUVEC with PBMC
Method in brief: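 Human umbilical vein endothelial cells co-cultured with PBMC and stimulated with LPS; cell-surface thrombomodulin measured by ELISA 24 hours after compound. Gain or loss versus DMSO; cytotoxicity checked by SRB staining in parallel cultures.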

CD69, CD69 (gene 969) = assay: BSK_LPS_CD69: BioMAP Diversity Plus: LPS Assay for CD69 Biomarker Activity (AID 2284303); conditions: primary human HUVEC with PBMC
Method in brief: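 Human umbilical vein endothelial cells co-cultured with PBMC under LPS stimulation, chemical exposure 24 h; cell-surface CD69 measured by ELISA and fitted in the positive direction versus DMSO.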

[6] = IUF_NPC2c_oligodendrocyte_migration_120hr: Leibniz Research Institute for Environmental Medicine (IUF) 120-hour Neural Progenitor Cell Migration Assay for Oligodendrocyte Migration (NPC2c) (AID 2284297)
Method in brief: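 Read-out is the mean distance of O4-positive oligodendrocytes from the sphere core edge at 120 h, normalized to radial glia migration and fitted in the gain direction against DMSO. Spheres of primary human neural progenitors differentiated on laminin under continuous compound exposure.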

[7] = IUF_NPC2a_radial_glia_migration_120hr: Leibniz Research Institute for Environmental Medicine (IUF) 120-hour Neural Progenitor Cell Migration Assay for Radial Glia Migration (NPC2a) (AID 2284298)
Method in brief: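 Readout: distance in um from sphere core edge to migration-area edge, derived from Hoechst nuclei density with a threshold-defined polynomial boundary. Spheres: hNPC, GW 16-19, 0.3 mm, on PDL/laminin; exposure 5 days; DMSO is baseline.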

[8] = IUF_NPC2a_radial_glia_migration_72hr: Leibniz Research Institute for Environmental Medicine (IUF) 72-hour Neural Progenitor Cell Migration Assay for Radial Glia Migration (NPC2a) (AID 2284299)
Method in brief: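 Primary hNPC spheres, fetal brain GW 16-19, on PDL/laminin; DMEM/F12 3:1 + 1% N2. Compound dosed day 0, 7 conc. + SC, half-medium refresh day 3. 72 h brightfield, migration distance core-to-front (um), 4 directions averaged.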

[9] = IUF_NPC2b_neuronal_migration_120hr: Leibniz Research Institute for Environmental Medicine (IUF) 120-hour Neural Progenitor Cell Migration Assay for Neuron Migration (NPC2b) (AID 2284300)
Method in brief: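 Read-out is mean distance from sphere edge to each TUBB3-positive neuron at 120 h, expressed relative to radial glia migration distance and to DMSO baseline. Single 0.3 mm human NPC spheres differentiated on laminin under continuous compound exposure.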

[10] = IUF_NPC3_neuronal_differentiation_120hr: Leibniz Research Institute for Environmental Medicine (IUF) 120-hour Neuronal Differentiation Assay (NPC3) (AID 2284301)
Method in brief: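 Primary human fetal neural progenitor spheres (GW 16-19, 0.3 mm) plated on poly-D-lysine/laminin in N2 medium, exposed from day 0 for 120 h with half-medium refresh at day 3. TUBB3+ cells as percent of Hoechst nuclei in migration area; DMSO baseline.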

[11] = IUF_NPC4_neurite_length_120hr: Leibniz Research Institute for Environmental Medicine (IUF) 120-hour Neuronal Morphology Assay for Neurite Length (NPC4) (AID 2284302)
Method in brief: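 Human fetal cortex (GW 16-19) neural progenitor spheres, 0.3 mm, were plated on poly-D-lysine/laminin in N2 differentiation medium and exposed from day 0 for 120 h, half-feeding at day 3. Mean TUBB3+ neurite length (µm) came from skeletonized images, relative to DMSO.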

[12] = IUF_NPC5_oligodendrocyte_differentiation_120hr: Leibniz Research Institute for Environmental Medicine (IUF) 120-hour Oligodendrocyte Differentiation Assay (NPC5) (AID 2284304; active = hit-call score of the fitted dose curve at least 0.9, where 1 is the maximum;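 also: primary human fetal neural progenitor spheres plated to migrate and differentiate; share of O4-positive cells among Hoechst nuclei found by CNN image analysis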)
Method in brief: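 Oligodendrocyte differentiation was scored after 120 h as the O4-positive share of Hoechst-stained nuclei across the neurosphere migration area, using a trained convolutional neural network on high-content fluorescence images. Human fetal neural progenitor spheres were dosed from day 0, normalised to DMSO.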

[13] = IUF_NPC2-5_cytotoxicity_72hr: Cytotoxicity Assessment at 72 hours in the Leibniz Research Institute for Environmental Medicine (IUF) Neural Progenitor Cell Migration and Differentiation Assay for Cytotoxicity (NPC2-5) (AID 2284306; active = hit-call score of the fitted dose curve at least 0.9, where 1 is the maximum;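 also: LDH release into supernatant measured by resorufin fluorescence marking membrane damage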)
Method in brief: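 Human fetal (GW 16-19) neural progenitor spheres, 0.3 mm, plated on poly-D-lysine/laminin in N2 differentiation medium and exposed from day 0 to 7 concentrations plus solvent control (DMSO ≤0.1%). LDH-dependent resazurin-to-resorufin fluorescence in supernatant at 72 h.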

[14] = IUF_NPC2-5_cytotoxicity_120hr: Cytotoxicity Assessment at 120 hours in the Leibniz Research Institute for Environmental Medicine (IUF) Neural Progenitor Cell Migration and Differentiation Assay (NPC2-5) (AID 2284307; active = hit-call score of the fitted dose curve at least 0.9, where 1 is the maximum)
Method in brief: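 Sphere plating starts differentiation and exposure together at day 0. Compound solution is half-replaced on day 3. At 120 h, medium supernatant is taken for an LDH membrane-integrity read based on resazurin reduction to resorufin fluorescence.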

[15] = IUF_NPC2-5_cell_number_120hr: Cell Number Assessment at 120 hours in the Leibniz Research Institute for Environmental Medicine (IUF) Neural Progenitor Cell Migration and Differentiation Assay (NPC2-5) (AID 2284308);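 also: count of Hoechst-stained nuclei in migration zone around plated human neural progenitor spheres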
Method in brief: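 hNPC spheres, one per well, PDL/laminin, N2 medium, 37C, 5% CO2. Dosing day 0 → half-medium change with fresh compound day 3 → fix 120 h. Readout: Hoechst+ nuclei count, migration area; 7 concentrations plus solvent control.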

[16] = IUF_NPC2-5_viability_120hr: Viability Assessment at 120 hours in the Leibniz Research Institute for Environmental Medicine (IUF) Neural Progenitor Cell Migration and Differentiation Assay (NPC2-5) (AID 2284312)
Method in brief: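 Human fetal (GW 16-19) neural progenitor spheres of 0.3 mm were plated on poly-D-lysine/laminin in N2 differentiation medium and exposed from day 0 for 120 h, with half-medium refresh at day 3. Viability was read as alamar blue resazurin-to-resorufin fluorescence against DMSO.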

[17] = IUF_NPC4_neurite_area_120hr: Leibniz Research Institute for Environmental Medicine (IUF) 120-hour Neuronal Morphology Assay for Neurite Area (NPC4) (AID 2284305; active = hit-call score of the fitted dose curve at least 0.9, where 1 is the maximum)
Method in brief: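 Human fetal cortex-derived neural progenitor spheres (0.3 mm, GW 16-19) plated on poly-D-lysine/laminin in N2 differentiation medium and exposed from day 0 for 120 h across 7 concentrations plus solvent control. Neurite area is mean pixel area per TUBB3-positive neuron via skeletonization, analysed relative to DMSO.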

Measured: AC50

CCCCCCCCCCCCCOS(=O)(=O)O
active: IYD (gene 389434) 34.2 µM

CCCCCCCCCCCCCCCC(=O)O
active: IYD (gene 389434) 80.9 µM

CC(=O)OCCC(C)CC(C)(C)C (stereo not drawn)
inactive: KRT18 (gene 3875) | [1] | [2] | [3] | [4] | [5] | CD69, CD69 (gene 969)

NCCNCCN
inactive: KRT18 (gene 3875) | [1] | [2] | [3] | [4] | [5] | CD69, CD69 (gene 969)

CC[Si](OC(C)=O)(OC(C)=O)OC(C)=O
inactive: KRT18 (gene 3875) | [1] | [2] | [3] | [4] | [5] | CD69, CD69 (gene 969)
active: [1] 6.87 µM

CN(C)C(=N)N=C(N)N
inactive: [6] | [7] | [8] | [9] | [10] | [11] | [12] | [13] | [14] | [15] | [16]

COc1cc(C=O)ccc1OC(=O)C(C)C
inactive: KRT18 (gene 3875) | [1] | [2] | [3] | [4] | [5] | CD69, CD69 (gene 969)

CCC(=O)OCc1ccccc1
inactive: KRT18 (gene 3875) | [1] | [2] | [3] | [4] | [5] | CD69, CD69 (gene 969)

CC(=O)[C@H]1CC[C@H]2[C@@H]3CC=C4C[C@@H](O)CC[C@]4(C)[C@H]3CC[C@]12C
inactive: KRT18 (gene 3875) | [1] | [2] | [3] | [4] | [5] | CD69, CD69 (gene 969)

N#Cc1ccc(CC(=NNC(=O)Nc2ccc(OC(F)(F)F)cc2)c2cccc(C(F)(F)F)c2)cc1
active: [12] 0.784 µM
not listed: IYD (gene 389434) | KRT18 (gene 3875) | [1] | [2] | [3] | [4] | [5] | CD69, CD69 (gene 969)
inactive: all other assays above

O=C1OC2(c3cc(Br)c(O)c(Br)c3Oc3c2cc(Br)c(O)c3Br)c2c(Cl)c(Cl)c(Cl)c(Cl)c21
active: IYD (gene 389434) 23.7 µM

Cc1cc(C2(c3cc(C)c(O)cc3C)OS(=O)(=O)c3ccccc32)c(C)cc1O
inactive: KRT18 (gene 3875) | [1] | [2] | [3] | [4] | [5] | CD69, CD69 (gene 969)

CCCCCCCCCCCCCC(=O)O
active: IYD (gene 389434) 100 µM

Nc1cc([N+](=O)[O-])ccc1O
inactive: KRT18 (gene 3875) | [1] | [2] | [3] | [4] | [5] | CD69, CD69 (gene 969)

C[C@H]1C[C@@H]2[C@H]([C@@H](O)C[C@@]3(C)[C@H]2CC[C@]3(O)C(=O)CO)[C@@]2(C)C=CC(=O)C=C12
inactive: KRT18 (gene 3875) | [1] | [2] | [3] | [4] | [5] | CD69, CD69 (gene 969)

CCCCCCCCCCCCCCCC(=O)OC[C@H](O)[C@H]1OC(=O)C(O)=C1O
active: IYD (gene 389434) 25.6 µM

C=CCOC(=O)CCC1CCCCC1
inactive: KRT18 (gene 3875) | [1] | [2] | [3] | [4] | [5] | CD69, CD69 (gene 969)

OC[C@H]1O[C@H](O[C@]2(CCl)O[C@H](CCl)[C@@H](O)[C@@H]2O)[C@H](O)[C@@H](O)[C@H]1Cl
inactive: KRT18 (gene 3875) | [1] | [2] | [3] | [4] | [5] | CD69, CD69 (gene 969)

OC1OC[C@@H](O)[C@H](O)[C@H]1O (stereo partly drawn)
inactive: KRT18 (gene 3875) | [1] | [2] | [3] | [4] | [5] | CD69, CD69 (gene 969)
